“And” between values parts separate entries of the source, which are not always exact repeats. Equal entries are not always repeated. Compounds without any hit were thinned out: in the full panel of roughly 83,000, 20% have a hit.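 For each line, cells grew in 96-well plates with the test compound present at a single concentration for 48 hours.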 A number with no mark means an inactive call. The source made the active and inactive calls.
tested on: MDA-MB-468 breast; test: NCI-60 one-dose screen, 48 h (100 = growth as untreated, 0 = no growth, -100 = all killed); conditions: 10 µM unless noted
Protocol: Growth inhibition of the MDA-MB-468 human Breast tumor cell line is measured as a screen for anti-cancer activity. Cells are grown in 96 well plates and exposed to the test compound for 48 hours. Compounds are tested at a single concentration, which is 10^-5 M for most compounds. The reported endpoint is percent growth (GI% or GIPRCNT), where numbers from 0 - 100% represent growth inhibition, and numbers from -100% - 0 represent cell death. For example, a value of 40 represents 60% growth inhibition. A value of 0 means no net growth occurred over the course of the experiment. A value of -40 indicates 40% of cells at the beginning of the experiment died by the end of the experiment. A value of -100 means all cells are dead at the end of the experiment.
NCI-60 Human Tumor Cell Lines Screen was performed using the standard one-dose NCI protocol, which is described in more detail at https://dtp.cancer.gov/discovery_development/nci-60/default.htm.
Compounds with GIPRCNT values below 10 were considered active. Activity score was based on GIPRCNT using the following formula: […]
Score is 0 for GIPRCNT values of 100 or above, 50 for GIPRCNT values of 0, and 100 for GIPRCNT values of -100.

| SMILES | growth |
| --- | --- |
| O=C(/C=C/c1ccc(Cl)cc1)c1nc2ccccc2n1Cc1ccc(Br)cc1 | 9.05% (active) |
| CC[C@@H](C)C(=O)O[C@H]1[C@H](O)[C@H]2[C@@H](CN3C[C@@H](C)CC[C@H]3[C@@]2(C)O)[C@@H]2C[C@]34O[C@]5(O)[C@@H](OC(=O)[C@@](C)(O)CC)CC[C@@]3(C)[C@@H]5[C@@H](OC(C)=O)[C@@H](OC(C)=O)[C@H]4[C@@]21O | 90.6% |
| C[Se]C(=O)c1ccccc1OC(C)=O | 45% |
| C[CH2][Pb]([CH2]C)([CH2]C)[O]C(=O)COc1ccccc1 | 9.74% (active) |
| COc1cc2ncnc(Nc3ccc(F)c(Cl)c3)c2cc1OCC(=O)N1CCN(C)CC1 | -32.4% (active) |
| O=c1cc[nH]c(=O)o1 | 105% |
| CC(=O)C(c1c(O)c2ccccc2oc1=O)c1cc(=O)oc2c1ccc1ccccc12 (stereo not given) | 96.6% |
| CC1(C)N=C(N)N=C(N)N1c1ccc(OCCCNC(=O)Nc2ccc(S(=O)(=O)F)cc2)c(Cl)c1 | 14.6% |
| COC(=O)C[C@](O)(CCCC(C)C)C(=O)O[C@H]1C(OC)=C[C@@]23CCCN2CCc2cc4c(cc2[C@@H]13)OCO4 | -27.4% (active) |
| O=[N+]([O-])c1c(Cl)cc(Cl)c([N+](=O)[O-])c1Cl | 15% |
| CCOC(=O)N1CC1 | 92.5% |
| Cc1ccc(C(=O)OC(C(=O)O)C(OC(=O)c2ccc(C)cc2)C(=O)O)cc1 (stereo not given) (tested in a mixture with another compound) | -12.2% (active) |
| C[Se]/C=C1/C(=O)N(c2c(Cl)cccc2Cl)c2ccccc21 | -6.67% (active) |
| Cc1cc[n+](CCc2ccccc2)cc1 | 61.2% and 72.9% |
| CCCCOc1ccc(C(N)Cc2ccccc2)cc1 (stereo not given) | 76.2% |
| N#Cc1ncc(/N=C/c2ccc(N(CCCl)CCCl)cc2)s1 | -2.43% (active) |
| COc1cc(N(CCCl)CCCl)ccc1C=Nc1ccccc1C(=O)O | 63.3% |
| O=[N+]([O-])c1ccc(F)c([N+](=O)[O-])c1F | 98.6% |
| CCCCN(CCCC)CC(O)c1ccccc1 (stereo not given) | 116% |
| CC(C)=CC1C(C(=O)OCc2cccc(Oc3ccccc3)c2)C1(C)C (stereo not given) | 100% |

| SMILES | growth |
| --- | --- |
| O=C1NC(=O)C(=C/C=C/c2ccccc2)C(=O)N1 | 44.2% |
| COc1cc(C2C3=C(CCCC3=O)N(CCO)c3cc4c(cc32)CCC4)cc(OC)c1OC (stereo not given) | 93.8% |
| O=[As](O)(O)c1ccccc1[As](=O)(O)O | 99.7% |
| CC(=O)[O][Hg][c]1nc2c(c(=O)n(C)c(=O)n2C)n1C | 102% |
| C[C@]12CCc3sc(-c4ccccc4O)nc3C1=CC[C@@H]1[C@@H]2CC[C@]2(C)C(=O)CC[C@@H]12 | 106% |
| C=CCOC(=O)C(Br)CC (stereo not given) | 98% |
| CCOC(=O)C1(c2ccccc2)CCN(CC(=O)c2ccc(NC(C)=O)cc2)CC1 | 110% |
| CC(C)(O)/C=C/C(=O)[C@](C)(O)[C@H]1[C@H](O)C[C@@]2(C)[C@H]3CC=C4[C@@H](C[C@H](O)C(=O)C4(C)C)[C@]3(C)C(=O)C[C@]12C | -23.4% (active) |
| COc1cc(/C=C\c2cc(OC)c(OC)c(OC)c2)cc(N/C=C\C(=O)c2ccc(OC(F)(F)F)cc2)c1OC | 27.2% |
| CC(/C=N/N=C(N)N)=N\N=C(N)N | 88.7% |
| NC(N)=N/N=C\c1c[nH]c2ccc(Br)cc12 | -6.01% (active) |
| C#CC1(O)CCC2(C)C(CCC3C4CCC(=O)C4(C)CCC32)C1 (stereo not given) | 86.3% |
| Nc1ccc(-c2nc3cc(F)ccc3[se]2)cc1F | -21% (active) |
| C/C(=C\C(=O)O[C@H]1[C@@H]2[C@H](C)CC[C@H]2[C@]2(C)O[C@@]1(C1CCCCC1)C[C@H]2OC(=O)CO)c1ccccc1 | 28% |
| C=CCc1ccc(OC(=O)Cc2ccccc2)c(OC)c1 | 100% |
| CN1CCC(c2c[nH]c3ccccc23)C1 (stereo not given) | 116% |
| CCCCCCCCC(CO)NCCc1ccccc1 (stereo not given) | 100% |
| CN(C)c1ccc([N+](=O)[O-])c([N+](=O)[O-])c1 | 110% and 95.6% |
| NC(=O)NC(=O)CI | 83.7% |
| O=C(O)C(Br)CBr (stereo not given) | 94.8% |

Source: PubChem BioAssay (NCI)
